Screens deposited in PubChem BioAssay by several laboratories.
GAA850 FXN act = increases GAA850 frataxin promoter reporter activity; HEK293 lucGAA850 FXN promoter luciferase reporter, 24 h; percent of 10 µM SAHA response; activation, % at 6 µM; hit rate 0.56% among 360,000; AID 540364;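 active = activation above the average of all compounds screened plus 3 SD, cutoff fixed separately per campaign, cut at about 7.5% in these data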;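 note: 0% = DMSO wells and 100% = 10 µM SAHA wells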
HSF1 activator = increases HSF-1 driven luciferase reporter signal. hit rate 1.7% among 300,000. NIH3T3-HGL HSF-1 luciferase reporter, MG132, 8 h; 100% = twice DMSO control signal. AID 504408. activation, % at 9 µM;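 active = mean replicate activation of at least 50% with a set share of replicates each reaching 50%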;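 note: 0% = median of the neutral control wells and 100% = twice that signal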
NR0B1 inh = NR0B1 (DAX1) inhibition; P51843; HEK293 Gal4-DAX1 luciferase reporter, luminescence; inhibition, % at 6.75 µM; hit rate 0.99% among 340,000; AID 504766;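 active = inhibition above the mean over all tested compounds plus 3 SD, cut at about 4.2% in these data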;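 note: 0% = DAX1-transfected cells with DMSO and 100% = empty-vector control cells with DMSO; inhibition shows as a rise in luminescence from relieved DAX1 repression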
Target sequence (P51843 207-470 limits assumed): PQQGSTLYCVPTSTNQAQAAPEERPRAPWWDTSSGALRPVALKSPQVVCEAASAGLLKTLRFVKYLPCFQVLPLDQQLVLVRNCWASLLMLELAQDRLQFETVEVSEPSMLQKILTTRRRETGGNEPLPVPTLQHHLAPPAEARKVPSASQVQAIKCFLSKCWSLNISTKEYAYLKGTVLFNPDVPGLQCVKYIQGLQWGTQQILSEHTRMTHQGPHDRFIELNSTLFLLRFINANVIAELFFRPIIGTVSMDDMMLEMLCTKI
AHR act = activators of human aryl hydrocarbon receptor. P35869. AHR-responsive luciferase reporter cells, luminescence. activation, % at 5 µM. hit rate 2.5% among 320,000. AID 2796; in the data active = activation above about 47%;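 note: 0% = vehicle wells and 100% = reference agonist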
HSF1 inh = HSF1 inhibition; NIH3T3-HGL HSE-luciferase, MG132-induced, luminescence 8 h; stronger effect = lower value; activity change, negative = inhibition, % at 7.5 µM (by protocol); hit rate 0.77% among 300,000; AID 2098;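 active = more than half of replicate wells show activity change below -50%, luminescence cut by over half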;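 note: luciferase reports HSF-1 transcriptional activity via heat shock element; 0% = median of DMSO wells and -100% = zero luminescence signal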
* = called active by the depositor; nt = no result given. Only some compounds are listed: those with a hit (about 5.4% of all), similar ones and a draw of the others.

SMILES | GAA850 FXN act | HSF1 activator | NR0B1 inh | AHR act | HSF1 inh
Oc1ccc(Cl)cc1C=Nc1ccc2c3c(cccc13)CC2 | 3 | 4 | 0 | 49* | 3
CN(CCOc1ccccc1)C(=O)c1cc(S(=O)(=O)N2CCCCC2)ccc1Cl | 0 | 25 | -2 | 0 | 5
COC(=O)Cn1c(C(O)c2ccccc2)nc2ccccc21 (centres undefined) | 1 | 2 | 3 | -2 | 2
S=C(NCCc1ccc(Cl)cc1)NC1CCCCC1 | 5 | 58* | 4 | 23 | 30
Oc1ccc(Br)cc1-c1cc(-c2ccccc2F)[nH]n1 | 7 | 3 | 0 | 56* | 1
CCc1ccc2nc(N)sc2c1 | 6 | 20 | 6.4* | 10 | 16
CCSc1nnc(NC(=O)c2ccc3ccccc3n2)s1 | 6 | 28 | 1 | 64* | 18
COC(=O)C[C@H]1c2cc(C(F)(F)F)ccc2S(=O)(=O)N1C1CCCC1 | 1 | -15 | 1 | -2 | -3
OCCCn1c(C2CCCN2c2nc(-c3ccc(F)cc3)cs2)nc2cc(Cl)c(N3CCCCC3)cc21 (centres undefined) | 1 | -14 | 1 | 13 | -5
Cn1c(N)c(C(=O)c2ccc(C#N)cc2)c(=O)n(C)c1=O | -2 | -4 | -1 | -4 | -6
O=C(C1CCCN(S(=O)(=O)c2cc(Cl)ccc2Cl)C1)N1CCOCC1 (centres undefined) | 0 | 0 | 0 | 3 | 9
COc1ccccc1NC(=O)Nc1sccc1-c1nc2ccccc2s1 | 0 | 14 | nt | 33 | 12
CCOn1c(=O)c(-c2ccc(F)cc2)[n+]([O-])c2ccccc21 | -1 | -50 | 4.8* | nt | -38
Cc1ccc(OCC(=O)N2CCCc3ccccc32)cc1 | -1 | nt | 1 | 0 | nt
COc1cccc(N(C(=O)c2cccs2)c2nc3ccccc3s2)c1 | 5 | -74 | 1 | 2 | -67*
Cc1ccc2nc(SCC(=O)c3cc(C)n(C)c3C)[nH]c2c1 | 0 | 20 | 0 | 52* | 5
CCCCOc1ccc(CC(=O)NCC(=O)O)cc1 | -4 | 3 | 4.9* | 2 | 1
CCOC(=O)/C(=C/c1ccc(OC(F)F)cc1)C1=Nn2c(nnc2-c2ccc(Cl)cc2)SC1 | 4 | nt | -1 | nt | nt
CCN(CC)C(=O)[C@H]1CC(CC(=O)NCCC2=CCCCC2)C(=O)N2CCc3c([nH]c4ccc(OC)cc34)[C@]12C (some centres undefined) | -2 | nt | 0 | nt | nt
C/C=C/c1c(F)c(F)c(Oc2ccc(C(=O)O)cc2)c(F)c1F | 2 | 125* | 2 | -5 | 87
COc1cccc(OC(=O)c2ccccc2)c1OC(=O)c1ccccc1 | -1 | nt | 0 | nt | nt
O=C(COc1ccccc1Br)Nc1ccc2c(c1)OCCCO2 | 7 | 57* | 4 | -3 | 26
COc1ccc2cc(S(=O)(=O)N3CCCC3)ccc2c1 | 0 | 14 | -1 | -2 | -7
Cc1cccc(S(=O)(=O)N(C)C[C@H]2OCc3cnnn3CCCC(=O)N([C@H](C)CO)C[C@H]2C)c1 | 0 | nt | 4.4* | nt | nt
COc1ccc(S(=O)(=O)N2CCCC2)cc1OC | 1 | 9 | 0 | -3 | 0
SMILES | GAA850 FXN act | HSF1 activator | NR0B1 inh | AHR act | HSF1 inh
O=C(N1CCCCC1)N1CCN(S(=O)(=O)c2ccccc2)CC1 | -1 | -77 | 0 | 1 | -71*
Cc1ccc2nc(N/N=C/c3ccccc3F)nc(-c3ccccc3)c2c1 | 1 | -12 | 1 | 13 | -2
CCc1cc(=O)oc2cc(OCC(=O)N3CCC(C(=O)O)CC3)ccc12 | 0 | 1 | 4.6* | 0 | 0
Cc1nc(C(F)(F)F)ccc1C(=O)NCC(O)c1ccccc1 (centres undefined) | 2 | 11 | 1 | 71* | 0
C[C@H]1CN([C@@H](C)CO)C(=O)CCCn2cc(nn2)CO[C@@H]1CN(C)C(=O)Nc1ccc(N2CCCCC2)cc1 | 0 | nt | -1 | nt | nt
Cc1ccc(S(=O)(=O)NCCC(=O)OCC(=O)NCCc2ccccc2)cc1C | 1 | 5 | 3 | -4 | -3
CCOc1ccc2nc(NC(=O)c3cnccn3)sc2c1 | 2 | 99* | 2 | 0 | 47
CCOC(=O)C(C(=O)OCC)C(Nc1cccc(Br)c1)c1ccccc1 (centres undefined) | -3 | 203* | -3 | -1 | 182
O=C(Cn1cc(C(=O)c2ccco2)c2ccccc21)Nc1ccccc1 | 1 | 12 | -2 | 5 | -1
Cc1cc([N+](=O)[O-])ccc1NC(=O)CCC(=O)N1CCCC1 | -1 | 7 | 1 | 1 | -1
Cc1ccc(CCNC(=O)CC2Oc3ccc(C)cc3NC2=O)cc1 (centres undefined) | -3 | 14 | 11* | -1 | 3
O=C(Cn1nc(-c2ccccc2)ccc1=O)NCc1ccc2c(c1)OCO2 | -1 | -10 | 0 | 68* | -7
O=C(COc1ccc(Cl)cc1)NCCNC(=O)c1ccccn1 | 0 | -16 | 0 | 4 | -3
CCOC(=O)c1c(C)[nH]c(C2=NNC(=Nc3cccc(Cl)c3)SC2)c1C | nt | -75 | nt | 120* | -75*
Cc1ccc(C2=NN(CC(=O)NCc3cccs3)C(=O)CC2)cc1 | -3 | -2 | 5.4* | 3 | -9
NNC(=O)c1cc(-c2ccccc2)sc1N | -1 | 13 | 1 | 56* | 13
Cc1ccc(S(=O)(=O)N2CCN(c3cnn(-c4ccccc4)c(=O)c3Cl)CC2)cc1 | -1 | 6 | 4.7* | 1 | 1
COc1c2ccoc2c(OCC=C(C)C)c2oc(=O)ccc12 | -3 | -4 | 0 | 9 | 6
CC(NO)/C(=N\O)c1cccs1 (centres undefined) | 1 | -57 | 3 | 1 | -51*
Cc1ccc(-n2nc(C)c3c2OC(N)=C(C#N)C3c2cccs2)cc1 (centres undefined) | -3 | 25 | 3 | 68* | 1
CC(C)(C)c1cc(N2CCOCC2)n2ncc(-c3ccc(Cl)cc3)c2n1 | 1 | 19 | 0 | 1 | 12
Cc1cc(C)c2c(c1)/C(=N/NS(=O)(=O)c1ccc(Br)cc1)CCC2 | 1 | -67 | 0 | 11 | -54*
CCn1c(O)c(N=NC(=O)c2cccs2)c2ccccc21 | 2 | 63* | 2 | 42 | 19
O=C(CSc1nc(N2CCOCC2)nc(N2CCOCC2)n1)Nc1cccc(C(F)(F)F)c1 | 0 | 14 | 1 | 0 | 7
Cc1cccc(N(CC(=O)NC2CCCC2)C(=O)CCC(=O)Nc2ccccn2)c1 | -1 | -25 | 3 | 1 | -4
CCSc1nnc2c(n1)[nH]c1c(C)cccc12 | 4 | 20 | -3 | 53* | 17
